PubChem BioAssay (NCATS)
“And” between values parts separate entries of the source, which are not always exact repeats. Equal entries are not always repeated.

Columns and labels:
[1] = qHTS profiling for inhibitors of Plasmodium falciparum (3D7) proliferation (AID 743322);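 note: infected erythrocytes exposed to compound for 72 h before lysis; 100% = DMSO vehicle wells and 0% = 0.29 µM artemisinin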; details: P. falciparum 3D7 proliferation; at 28.7 µM (top of the series)
In short: (§1)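 Parasite DNA was quantified by SYBR Green I fluorescence (ex 485, em 535 nm) after overnight lysis in saponin/Triton buffer at room temperature. Cultures at 0.3% parasitemia and 2.5% hematocrit were first exposed to compound for 72 h at 37 C; signals were normalised to artemisinin (0.29 uM) and vehicle wells.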

[2] = qHTS profiling for inhibitors of Plasmodium falciparum (DD2) proliferation (AID 743323); details: lower = more inhibition; at 28.7 µM (top of the series)
In short: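 P. falciparum Dd2-infected erythrocytes (0.3% parasitemia, 2.5% hematocrit) exposed 72 h at 37 C, 5% CO2. Lysis with SYBR Green, overnight at room temperature, fluorescence 485/535 nm; normalized to 0.29 uM artemisinin and DMSO.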

[3] = qHTS profiling for inhibitors of Plasmodium falciparum (HB3) proliferation (AID 743324); details: Plasmodium falciparum HB3 blood-stage proliferation; at 28.7 µM (top of the series);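 note: 100% = DMSO vehicle wells and 0% = artemisinin-treated control wells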
In short: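 SYBR Green fluorescence (485 ex/535 em) of lysed cultures, incubated overnight at room temperature in the dark, quantifies parasite DNA. Infected erythrocytes at 0.3% parasitemia and 2.5% hematocrit were exposed 72 h; values normalized to DMSO and 0.29 uM artemisinin controls.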

[4] = qHTS profiling of the MIPE4 collection as inhibitors of Plasmodium falciparum (DD2) proliferation (AID 743345); details: P. falciparum Dd2 in erythrocytes, SYBR Green DNA, 72 h; at 28.5 µM (top of the series) unless noted
In short: as §1

[5] = qHTS profiling of the MIPE4 collection as inhibitors of Plasmodium falciparum (DD2) proliferation (Rep 2) (AID 743346); details: P. falciparum Dd2 in erythrocytes, SYBR Green DNA, 72 h; at 28.5 µM (top of the series) unless noted
In short: as §1

[6] = qHTS profiling of the MIPE4 collection as inhibitors of Plasmodium falciparum (HB3) proliferation (AID 743347);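 note: plate controls were DMSO vehicle wells for no effect and artemisinin wells for full effect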; details: P. falciparum HB3 in erythrocytes, SYBR Green DNA, 72 h; at 28.5 µM (top of the series) unless noted
In short: as §1

[7] = High-throughput drug toxicity screening in the BPDCN cell line Gen2.2 (AID 1224824); details: Gen2.2 BPDCN cells; at 45.8 µM (top of the series) unless noted;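 note: cells exposed to compounds for 48 h before reading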
In short: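 Gen2.2, 500 cells/well, phenol red-free RPMI/10% FBS/Pen-Strep; 48 h cpd, 37 °C/5% CO2; CTG lum, 15 min RT. Norm: DMSO = 100%, bortezomib 9.2 uM final = 0%.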

[8] = High-throughput drug toxicity screening in the BPDCN cell line Cal-1 (AID 1224825); details: Cal-1 BPDCN cell viability, qHTS; at 45.8 µM (top of the series) unless noted
In short: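 CellTiter-Glo luminescence after 48 h compound exposure; percent activity scaled with DMSO as 100% and bortezomib (9.2 uM final) as 0%. Cal-1 cells seeded at 500/well in RPMI, 10% FBS, no phenol red.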

[9] = qHTS profiling of the MIPE4 collection as inhibitors of Plasmodium falciparum (3D7) proliferation (AID 743344);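 note: scaled between DMSO vehicle wells and 0.29 µM artemisinin as full inhibition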; details: P. falciparum 3D7 in erythrocytes, SYBR Green DNA fluorescence, 72 h; at 28.5 µM (top of the series) unless noted
In short: as §1

SMILES | remaining parasite growth % (stronger effect = lower value) [1] | activity, percent of control [2] | remaining proliferation (% of control), lower = more inhibition [3] | parasite growth remaining, % of DMSO control (lower = more inhibition) [4] | parasite growth, % of control (lower = inhibition) [5] | growth, % of control [6] | cell viability, % of control (lower = more cytotoxic) [7] | viability (% of control) [8] | parasite growth, % of DMSO control [9]
CCC(=C(c1ccccc1)c1ccc(OCCN(C)C)cc1)c1ccccc1 | 17.2% | 5.96% | 8.11% | 37.8% | 31% | 69.7% | 31.7% | 23.2% | –
CCN1CCN(CC(=O)Nc2ccc(-c3cccc4c(=O)cc(N5CCOCC5)oc34)c3sc4ccccc4c23)CC1 | -0.258% | 0.865% | 0.111% | 6.58% | 16.5% | 7.23% | 1.44% | 2.53% | –
O=C(C=Cc1cccnc1)NCCCCC1CCN(C(=O)c2ccccc2)CC1 | 81.9% | 85.9% | 46.3% | 93.7% | 51% | 42% | 48% | 4.19% | 50.2%
CN1CC[C@@H](c2c(O)cc(O)c3c(=O)cc(-c4ccccc4Cl)oc23)[C@@H](O)C1 | 3.4% | 4.17% | 4.58% | 13.5% | 9.93% | 11.3% | 7.16% | 5.59% | 8.91%
Cc1cc(Nc2cc(N3CCN(C)CC3)nc(C=Cc3ccccc3)n2)n[nH]1 | 0.147% | 3.11% | 0.814% | 6.9% [at 57.5 µM] | 8.07% [at 57.5 µM] | 2.5% [at 57.5 µM] | 9.99% [at 92.2 µM] | 3.23% [at 92.2 µM] | 5.15% [at 57.5 µM]
C[C@@H]1CN(CC(=O)Nc2ccc3c(c2)Cc2cccc(-c4cc(=O)cc(N5CCOCC5)o4)c2S3)C[C@H](C)O1 | -0.753% | 3.61% | -0.663% | 20.9% | 9.57% | 2.59% | 11.9% | 13.3% | 7.08%
CC[C@@H]1C(=O)N(C)c2cnc(Nc3ccc(C(=O)NC4CCN(C)CC4)cc3OC)nc2N1C1CCCC1 | 0.0061% | 0.0959% | -0.331% | 6.75% | 17.2% | 6.34% | 4.74% | 2.57% | 4.91%
O=C(NCCCNc1nc(Nc2cccc(NC(=O)N3CCCC3)c2)ncc1I)c1cccs1 | 2.01% and 8.72% | 5.54% and 10.1% | 1.48% and 5.6% | 12.5% | 28.1% | 4.4% | 5.4% | 2.96% | –
CNC(=O)c1cc(Oc2ccc(NC(=O)Nc3cc(C(C)(C)C)nn3-c3ccc4ncccc4c3)c(F)c2)ccn1 | 26.7% | 73.3% | 24.1% | 15.5% | 10.2% | 9.48% | 5.59% | 7% | 5.7%
CN1CCN(c2cc(C(=O)Nc3ccc4c(c3)-c3c(c(C(N)=O)nn3-c3ccc(F)cc3)CC4)c(Cl)cn2)CC1 | -2.46% | 0.473% | -0.224% | 7.41% | 16.2% | 3.51% | 5.17% | 3.02% | 4.93%
C[C@@]12O[C@@H](C[C@]1(O)CO)n1c3ccccc3c3c4c(c5c6ccccc6n2c5c31)CNC4=O | -0.0626% | 0.326% | 0.698% | 6.07% | 28.1% | 9.72% | 9.33% | 5.8% | 6.66%
COC(=O)c1ccc2c(C(=Nc3ccc(N(C)C(=O)CN4CCN(C)CC4)cc3)c3ccccc3)c(O)[nH]c2c1 | 0.245% | 0.784% | 0.135% | 6.24% | 13.4% | 5.35% | 213% | 71.4% | 6.36%
COc1cc2c(Nc3ccc(NC(=O)c4ccccc4)cc3)ncnc2cc1OCCCN1CCOCC1 | 2.34% | 15.5% | 3.78% | 21.6% | 30% | 8.34% | 4.68% | 2.4% | 10.3%
Clc1ccc2ncc(-c3cccc(NC4CNC4)n3)n2c1 | 5.93% | 12% | 6.95% | 24.5% | 24.4% | 3.87% | 15.7% | 4.56% | 10.6%
c1ccc2c(CCNc3ccc(Nc4ccncc4)cc3)c[nH]c2c1 | 1.57% | 6.37% | -0.777% | 10.6% | 6.39% | 5.7% | 5.37% | 3.61% | 11.1%
N#CCNC(=O)c1ccc(-c2ccnc(Nc3ccc(N4CCOCC4)cc3)n2)cc1 | 5.35% | 14% | 10.2% | 12.8% | 13.1% | 4.94% | 55.1% | 32.6% | 4.16%
C[C@@H](Oc1cc(-c2cnn(C3CCNCC3)c2)cnc1N)c1c(Cl)ccc(F)c1Cl | -1.04% | 1.46% | -2.16% | 5.84% | 10.7% | 2.36% | 13.2% | 3.63% | 5.26%
CCOc1cc2ncc(C#N)c(Nc3ccc(F)c(Cl)c3)c2cc1NC(=O)C=CCN(C)C | -0.461% | 3.39% | 0.199% | 7.41% | 9.55% | 4.45% | 17.3% | 9.88% | –
CC(C)[C@H](C(=O)Nc1ccc(C(=O)NO)cc1)c1ccccc1 | -0.0537% | 0.199% | 0.544% | 6.95% | 12.7% | 9.39% | 13.6% | 6.36% | 5.04%
